# Only some compounds are listed: those with a hit (about 12% of all), similar ones and a draw of the others.
# Sfp inh – blocks B. subtilis Sfp PPTase activity | Biochemical Sfp PPTase activity, qHTS | hit rate 3.5% among 310,000 | Potency, µM, for the others: largest response in the series, negative = inhibition, hits mostly inhibitors;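 note: the enzyme is Sfp with the accession as filed and its product quenches rhodamine fluorescence; 0% = enzyme reaction without inhibitor and -100% = no enzyme wells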
#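 Step 1, compound plus 15 nM Sfp-PPTase, 15 min, room temperature. Step 2, add rhodamine-CoA (5 uM) and BHQ-2-YbbR (12.5 uM). Step 3, read 525/598 nm fluorescence at 0 and 30 min.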
# BAZ2B inh – blocks human BAZ2B; Potency, µM (top dose mostly 114 µM), without a hit: at the highest dose activity change, negative = inhibition, most hits filed as inhibitors; hit rate 4.4% among 360,000; AlphaScreen BAZ2B-H3K14Ac peptide displacement; Q9UIF8; note: % is set by controls: 0 for no effect and ±100 for the full control effect; nearly all actives have a fitted effect of over 60% in size
#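 Multi-concentration screen (max 110 uM) measuring displacement of acetylated histone H3 peptide from BAZ2B by AlphaScreen, using 50 nM protein, 50 nM peptide and 10 ug/mL streptavidin donor plus Ni-chelate acceptor beads.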
# HP1b binding inh – blocks HP1-beta chromodomain binding to methylated histone tails. P83916. AlphaScreen HP1-beta / biotin-H3K9me3 peptide binding. Potency, µM (doses to about 114 µM), inactives show at the top dose activity change, negative = inhibition, actives largely listed as inhibitors. hit rate 0.56% among 390,000; note: nearly all actives have a fitted effect of over 70% in size
# Target sequence (P83916 whole entry, looked up): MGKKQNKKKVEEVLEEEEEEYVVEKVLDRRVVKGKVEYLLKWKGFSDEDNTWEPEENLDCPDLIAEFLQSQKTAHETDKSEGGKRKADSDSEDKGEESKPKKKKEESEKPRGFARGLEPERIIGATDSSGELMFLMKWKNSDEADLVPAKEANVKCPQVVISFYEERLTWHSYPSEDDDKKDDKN
#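 HP1-beta protein (50 nM final) preincubated 30 min at room temperature with biotinylated H3(1-18)K9me3 peptide (50 nM) in PBS pH 7.4, 0.01% Tween-20, then compound added for 30 min. AlphaScreen streptavidin donor/nickel chelate acceptor beads (10 ug/mL final), 30 min dark, luminescence read.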
# G9a block – inhibitors of human histone lysine methyltransferase G9a | Q96KQ7 | G9a H3K9 monomethylation, AlphaScreen, 2 h | Potency, µM (highest dose often 102 µM), inactives show at the top dose activity, negative = inhibition, actives largely listed as inhibitors | hit rate 8.8% among 350,000 | AID 504332; note: % is set by controls: 0 for no effect and ±100 for the full control effect; nearly all actives have a fitted effect of over 75% in size
# Target sequence (Q96KQ7 913-1193 limits assumed): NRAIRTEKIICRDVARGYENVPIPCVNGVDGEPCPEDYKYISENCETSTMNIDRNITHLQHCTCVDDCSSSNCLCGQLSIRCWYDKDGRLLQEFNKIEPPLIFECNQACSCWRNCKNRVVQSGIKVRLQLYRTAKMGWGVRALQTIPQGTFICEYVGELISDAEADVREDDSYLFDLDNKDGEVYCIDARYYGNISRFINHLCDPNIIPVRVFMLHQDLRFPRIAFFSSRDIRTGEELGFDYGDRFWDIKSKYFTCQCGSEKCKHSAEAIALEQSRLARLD
#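 Signal arises when biotinylated H3K9 peptide, once monomethylated, bridges streptavidin donor and antibody-captured acceptor beads. Enzyme at 20 nM was preincubated 15 min with test compounds; peptide 500 nM and SAM 20 uM then reacted for 2 h.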
# JMJD2A Tudor inh – blocks the human JMJD2A Tudor domain | O75164 | hit rate 4.4% among 390,000 | AlphaScreen JMJD2A-Tudor / H3K4me3 peptide binding | Potency, µM (titrated, usually from 114 µM), for inactives: at the highest dose activity change, negative = inhibition, usual class: inhibitors; note: % is set by controls: 0 for no effect and ±100 for the full control effect; nearly all actives have a fitted effect of over 50% in size
# Numbers without * were called inactive; ? = inconclusive; nt = no result given; [ ] = dose if it differs, or a comment. Calls come from the whole dose curve; as a rule, active = well fitted curve in the direction sought with a large enough effect; inconclusive = small, poorly fitted or top-dose-only effect, or another doubt; inactive = no such curve, though single readings can be large; an effect the other way counts as inactive or inconclusive. Potency is the fitted concentration of half-maximal effect.
SMILES,Sfp inh,BAZ2B inh,HP1b binding inh,G9a block,JMJD2A Tudor inh
CCCCN(C)CC(O)Cn1cc(/C=C/C(=O)c2cccs2)c2ccccc21 (configuration not stated),20µM*,-8%,14%,7%[59 µM],-27%
CN(Cc1ccco1)c1ccnc(-c2ccccc2C(F)(F)F)n1,-7%,nt,nt,0%[0.501 µM],nt
Cc1ccc2nc(-c3ccc(NC(=O)C(F)(F)F)cc3)sc2c1,nt,4%,33%,-37%[59 µM],-2%
c1ccc(C2=Nc3c(ccc4ccccc34)C(c3ccncc3)=NN2)cc1,-15%,35µM*,?,nt,35µM*
CN(N=Nc1ccc([N+](=O)[O-])cc1)c1ccccc1,-9%,?,-7%,?,-45%
COc1ccccc1CN1CCC2(CC1)CCN(C(C)=O)CC2,17%,nt,nt,10%[12.7 µM],nt
Cc1ccc(C(=O)/C=C\NCc2ccccc2)cc1,89µM*,-6%,24%,-2%,-19%
NC(=O)c1sc2nc(-c3cccs3)ccc2c1N,-13%,-21%,45%,35µM*,-1%
Cc1ccc(NC(=O)Cn2cc3c(n2)CCCC3)c(Cl)c1,nt,3%,35%,9%[59 µM],2%
COc1ccc(Nc2cc(C)nc(-n3nc(C)cc3C)n2)cc1Cl,nt,6.3µM*,10%[57 µM],25%[59 µM],?
Cc1ccccc1Nc1c(-c2ccncc2)nc2ccc(Cl)cn12,-4%,-22%,53%,-3%,-4%
O=C(CSc1nc2ncccc2o1)Nc1cccc(C(F)(F)F)c1,nt,-3%,17%,-5%[59 µM],-4%
Cc1cccc(N2CCN(C(=O)c3cccc(-n4c(C)nc5cccnc54)c3)CC2C)c1 (configuration not stated),nt,-20%,6%,?,-24%
Cc1ccc2onc(CC(=O)N3CCN(c4cccc(C)c4C)CC3)c2c1,nt,-2%,33%,?,-7%
CCOc1cccc2sc(N(CCN(C)C)C(=O)/C=C/c3cccs3)nc12,-16%,?,-10%,-15%,45µM*
CC(C)(C)C(=O)NC(c1ccc(Cl)cc1)[C@]1(C)C[C@H]1C1CCCCC1 (some centres not stated),2%,nt,nt,nt,nt
CC(=O)C1=C(C)NC(SCC(N)=O)=C(C#N)C1C (configuration not stated),40µM*,-8%,?,?,13µM*
CCOc1cc(C2CC(=O)NC3=C2C(=O)C(C(=O)OC)C(C)C3)cc(Br)c1O (configuration not stated),50µM*,-7%,18%,45µM*,-15%
CCOc1ccc2nc(SC3CC(=O)N(c4ccc(OC)cc4)C3=O)sc2c1 (configuration not stated),-5%,-2%,72%,13µM*,1%[57.1 µM]
CC1=CC(C)(C)n2c(O)c(N=NC(N)=S)c3c(C)ccc1c32,17%,-8%,5%,-2%,-26%
CN(C)c1cccc(C(=O)NN2C(=O)NC3(CCCCC3)C2=O)c1,nt,-5%,29%,-3%[12.7 µM],5%
CC(Sc1nnc(N)s1)C(=O)Nc1ccc2c(c1)OCO2 (configuration not stated),nt,12%,34%,45µM*,-27%
Cc1cc2cc3c(cc2nc1SCc1ccc(C(=O)O)cc1)OCCO3,-15%,?,19%,50µM*,-33%
COc1ccc(C(O)c2nccc3cc(OC)c(OC)cc23)cc1OC (configuration not stated),0%,56µM*,8%,3.5µM*,?
Cc1ccc(CN2CCN(/N=C/c3cc([N+](=O)[O-])ccc3Cl)CC2)cc1,-7%,32µM*,?,?,35µM*
SMILES,Sfp inh,BAZ2B inh,HP1b binding inh,G9a block,JMJD2A Tudor inh
COc1ccc(NC(=O)CSc2ncccc2C(=O)OC(C)C)cc1OC,9%,?,-3%,?,-12%
COc1cccc(C2CC(=O)N3CN(c4cccc(Cl)c4C)CSC3=C2C#N)c1OC (configuration not stated),3.5µM*,25µM*,?,1.8µM*,16µM*
CN(C)CCNC(=O)c1ccc(Sc2ccc(Br)cc2)c([N+](=O)[O-])c1,-6%,-22%,-14%,35µM*,?
O=[N+]([O-])c1ccc(S(=O)(=O)N2CCN=C2SCc2ccc(F)cc2)cc1,15%,-13%,21%,7%,-14%
Cc1cc(/C=C2\SC(=S)N(Cc3ccco3)C2=O)c(C)n1-c1cccnc1,2%,13µM*,6%,?,-23%
CN(CC(=O)Nc1ccc(F)cc1)C(=O)C1CCCC1,nt,4%,24%,43%[12.7 µM],-4%
CN(C)c1ccc(C(CNC(=O)c2ccccc2)N2CCc3ccccc32)cc1 (configuration not stated),nt,11µM*,?,13µM*,13µM*
COc1cc(C(=O)NNC(=S)Nc2ccc(S(N)(=O)=O)cc2)cc(OC)c1OC,13µM*,-23%,-10%,8.9µM*,-5%[11.4 µM]
Cc1ccc(NC(=O)c2ccc(-n3cccn3)c([N+](=O)[O-])c2)cc1,9%,-10%,-8%,10%,-31%
CC1(C)CC(=O)C(C=Nc2ccc3c(c2)OCO3)=C(O)C1,22%,1%,11%,?,2%
CN(C)c1ccc(C(C(=O)NCc2ccccc2)N(Cc2ccco2)C(=O)c2snc(C(N)=O)c2N)cc1 (configuration not stated),7%,?,-16%,35µM*,?
Oc1ccccc1CN1CCC(C(O)(c2ccccc2)c2ccccc2)CC1,-17%,-38%,?,8.9µM*,?
Cc1ccc(NC(=S)N/C(=N/S(=O)(=O)c2ccccc2)c2ccccc2)cc1,?,-31%,-24%,13µM*,-30%
Cc1c2cnn(CC(=O)Nc3ccc(F)cc3F)c(=O)c2c(C)n1Cc1cccc(Cl)c1,nt,-5%,30%,-26%[59 µM],-18%
COc1cc2c(cc1OC)C(COc1ccccc1OC)N(C(=O)CC(C)C)CC2 (configuration not stated),nt,-13%,13%,-3%[59 µM],-15%
Cc1nn(C)cc1-c1n[nH]c(=S)n1-c1ccc(Cl)cc1,?,-9%,-14%,5.6µM*,3.2µM*
O=C(CSCc1ccco1)N1CCc2ccccc21,13%,-27%,18%,71µM*,-24%
COc1ccc(O[C@H]2C=C[C@@H](c3ccccc3)O[C@@H]2COC(=O)CC/C(C)=N/OC[C@@H](O)[C@H]2O[C@@H]3OC(C)(C)O[C@@H]3[C@H]2O)cc1,1%,?,nt,79µM*,nt
O=C(Cc1cccs1)N/N=C/C=C\c1ccco1,7.9µM*,-3%,-9%,?,-25%
O=S(=O)(Nc1ccc(O)c2ccccc12)c1cccs1,?,-33%,45µM*,7.1µM*,13µM*
N=C1C=CC(=C(c2ccc(N)cc2)c2ccc(N)cc2)C=C1,nt,nt,?,nt,7.1µM*
C/C(CC1CC(COCC(C)C)OC1=O)=N\Nc1nc(-c2ccccc2)cs1 (configuration not stated),?,?,-15%,25µM*,?
CC(C)(C)OC(=O)N1CCC(c2c(C(=O)NCCN3CCc4ccccc4C3)cnn2-c2ccc(F)cc2)CC1,nt,0%[57.1 µM],-11%,-45%[59 µM],-25%
Cc1ccc(Cc2nc3ccccc3nc2SCC(=O)NCc2ccc(F)cc2)cc1,nt,6%,22%[57 µM],5%[59 µM],-3%

# Compound activity: PubChem BioAssay, National Center for Advancing Translational Sciences (NCATS)
